PubChem BioAssay AID651812 (National Center for Advancing Translational Sciences (NCATS), 2012)
Screen size: about 2,100 compounds; about 650 (31%) were called active. Not shown: some 16% with an inconclusive outcome. Calls follow the shape of the dose curve; as a rule, active = well fitted inhibition curve with a large enough effect; inconclusive = small, poorly fitted or top-dose-only effect; inactive = flat fitted curve, though single readings scatter. The list shows a part of the results. Where a call stands in place of a potency, no number is given.

Assay: qHTS for inhibitors of Vif-A3G interactions: Cherry picks; also: nearly all actives have a fitted effect of over 80% in size
Conditions: HeLa A3G-eYFP + Vif (tagged APOBEC3G with the HIV-1 protein that degrades it), 24 h; Potency: eYFP fluorescence increase; series mostly up to 36.9 µM
From the text: The recent discovery and characterization of host restriction factors, which provide a potent defense to invading retroviruses, has provided new targets for antiviral drug development. APOBEC3G (A3G) and APOBEC3F (A3F) are potent cytidine deaminases that block HIV-1 replication; HIV-1 expresses the Vif protein, which counteracts A3G and A3F by binding to them and inducing their proteasomal degradation. The Vif-A3G and Vif-A3F interactions provide two potential targets for development of small molecules which can interfere with the ability of Vif to degrade A3G or A3F. […] To identify inhibitors that can interfere with Vif mediated degradation of A3G and A3F, we have developed Hela cell lines that stably express A3G or A3F tagged with eYFP at the C-terminal end (A3G-eYFP or A3F-eYFP, respectively) and Vif. In the absence of an inhibitor, Vif induces degradation of A3G-eYFP and A3F-eYFP, and the cells are not fluorescent. In the presence of an inhibitor, it is expected that Vif will be unable to degrade A3G-eYFP and/or A3F-eYFP, resulting in an increase in yellow fluorescence. In this assay, Vif A3G was screened against the cherry picks ordered from the MLSMR. NIH Chemical Genomics Center [NCGC] NIH Molecular Libraries Probe Centers Network [MLPCN] MLPCN Grant: MH093245 Assay Submitter (PI): Vinay Pathak, National Cancer Institute
A3G-Vif cells were harvested from T225 flask and resuspended in phenol free OPTI-MEM medium with 5% FBS. Then 5 uL of 140,000 cells/mL resuspended cells was dispensed into each well of low base Aurora COC 1,536-well plates (black walled, clear bottom) using a Multidrop Combi dispenser. After overnight culture at 37 deg C with 5% CO2, a total of 23 nL of compounds at 5 selected concentrations from the NPC or positive control (2 mM stock of MG132) in DMSO was transferred to each well of the assay plate using a pintool (Kalypsys, San Diego, CA), and the plates were further incubated at 37 deg C with 5% CO2 for 24 hours. After that, the plates were measured on Acumen Explorer (TTP Lab Tech). The fluorescence was detected by 488 nm/Ex and […].
Potency is read from the fitted curve at half-maximal effect.

| Compound | Potency |
| --- | --- |
| Cc1cc(=O)oc2cc(OCC(=O)N3c4ccccc4CC3C)ccc12 (stereo not drawn) | inactive |
| CCOC(=O)C(=Cc1ccc(-n2cncn2)cc1)C(=O)OCC | inactive |
| COc1ccc(OC)c(C2CC(=O)c3c([nH]c(C(=O)OCC4CCCO4)c3C)C2)c1 (stereo not drawn) | inactive |
| COc1ccc2nccc(/C=C/c3ccc(N(C)C)cc3)c2c1 | 18.4 µM (active) |
| COC(=O)C1=C(Nc2ccc(C)cc2)C=C(C)C(C(=O)OC)C1c1cccc(OC)c1 (stereo not drawn) | inactive |
| O=C(Nc1ccc(Cl)cn1)c1cccc(S(=O)(=O)N2CCCCCC2)c1 | inactive |
| CCOC(=O)C(C(=O)OCC)C(Nc1cccc(Br)c1)c1ccccc1 (stereo not drawn) | inactive |
| COc1ccc(C)cc1Nc1c2c(nc3ccccc13)CCC2 | inactive |
| Cn1c(/C=C/c2ccc([N+](=O)[O-])o2)nc2ccccc2c1=O | 18.4 µM (active) |
| COc1cc(C2C(C#N)=C(N)Oc3cc(O)ccc32)cc2c1OCO2 (stereo not drawn) | inactive |
| Cn1c(=O)c2cc(NC(=O)Cc3cccc4ccccc34)ccc2n1-c1ccccc1 | inactive |
| N#C/C(=C\c1ccc(C(=O)O)cc1)c1nc2sc3c(c2c(=O)[nH]1)CCCC3 | inactive |
| Cc1cc(C)nc(NC(=S)Nc2cccc(Cl)c2Cl)c1 | inactive |
| Cc1ccc2nc3c(cc(S(=O)(=O)c4ccccc4)c(=N)n3Cc3ccco3)c(=O)n2c1 | 29.1 µM (active) |
| COc1ccc(NC(=O)c2cccc3ccccc23)cc1 | inactive |
| CCOC(=O)c1c(NC(=O)c2ccc(S(=O)(=O)N3CCC(C)CC3)cc2)sc2c1CCN(C)C2 | 18.4 µM (active) |
| O=S(=O)(Nc1nc2ccccc2nc1OCC(F)(F)F)c1cccs1 | inactive |
| CCN(CCCN(C)C)c1ccc(/C=C/c2ccnc3ccccc23)cc1 | 18.4 µM (active) |
| CC1(C(=O)NCc2ccco2)Cc2c(-c3cccc(C(N)=O)c3)ccnc2O1 (stereo not drawn) | inactive |
| CCCc1nc2c(C)cc(Br)cn2c1Cc1ccccc1 | inactive |
| CS(=O)(=O)Nc1ccc(C2=NN(S(C)(=O)=O)C(c3ccc4nccnc4c3)C2)cc1 (stereo not drawn) | inactive |
| Cc1ccc(CN(C(=O)c2ccccc2F)c2ccccn2)o1 | inactive |
| Cc1cc(C)cc(Oc2nc(C(F)(F)F)nc3ccccc23)c1 | inactive |
| O=[N+]([O-])c1ccc(N/N=C/c2c[nH]c3ccccc23)c(S(=O)(=O)Nc2ccc(Cl)cc2)c1 | 18.4 µM (active) |
| CC(=O)c1cc(NC(=O)c2ccc(Cl)cc2)c(=O)oc1/C=C/N(C)C | 11.2 µM (active) |
| N#Cc1c(C(F)(F)F)cc(-c2ccccc2)nc1SCc1nc(N)nc(N2CCOCC2)n1 | 8.2 µM (active) |

| Compound | Potency |
| --- | --- |
| CSc1nc(Sc2ccccc2Cl)c2ccccc2n1 | inactive |
| O=C(/C(=C/c1ccc(Cl)cc1)c1nc2ccccc2[nH]1)c1cccs1 | inactive |
| Cc1cc2nc(-c3ccc(SCC(=O)Nc4ccc(S(=O)(=O)N5CCCC5)cc4)nc3)[nH]c2cc1C | inactive |
| COc1cc(OC)cc(C(=O)N/N=C/c2ccc(OC)c(COc3ccc4ccccc4c3)c2)c1 | inactive |
| CN(C)c1ccc(/C=C/c2ccnc3c(Cl)cccc23)cc1 | 23.1 µM (active) |
| Cc1ccnc(N/C=C(\C#N)c2nc(-c3cccc(Br)c3)cs2)c1 | 14 µM (active) |
| Nc1c(C(=O)N/N=C/c2cccnc2)oc2nc(-c3ccccc3)cc(-c3ccco3)c12 | 5.8 µM (active) |
| O=C(Nc1cc(Cl)ccc1-n1cncn1)c1ccc([N+](=O)[O-])s1 | 15.8 µM (active) |
| Cn1c(=O)c2cc(NC(=O)NCc3ccccc3)ccc2n1C/C=C/c1ccccc1 | inactive |
| O=C(Cn1cnc2c(cnn2-c2ccc(F)cc2)c1=O)NCc1ccco1 | inactive |
| Cc1cc(N2CCN(C)CC2)ccc1NC(=O)c1c2c(nc3ccccc13)CCN(Cc1ccccc1)C2 | inactive |
| Nc1c(C(=O)Nc2ccc(F)cc2)sc2nc(-c3cccs3)cc(C(F)(F)F)c12 | 1.84 µM (active) |
| CCC(=O)Nc1nc2ccc(NC(=O)c3cc(OC)c(OC)c(OC)c3)cc2s1 | inactive |
| CSc1nc2ccccc2cc1/C=C(\C#N)c1cccc(C)c1 | inactive |
| CCCCCCc1cc2cc(-c3nnc(-c4ccccc4OC)o3)c(=O)oc2cc1O | 3.53 µM (active) |
| CCCCCS(=O)(=O)c1oc(-c2cccs2)nc1S(=O)(=O)c1ccc(C)cc1 | inactive |
| COc1cccc(/C(O)=C/c2nc3ccc(C(=O)NCCc4ccc(Cl)cc4)cc3[nH]c2=O)c1 | 16.4 µM (active) |
| Cc1cccc(C(=O)Nc2nnc(C3=COCCO3)o2)c1 | inactive |
| COc1ccc2nc3sc(C(=O)Nc4cc(Cl)c(OC)cc4OC)cc3cc2c1 | inactive |
| O=C(O)c1ccc(N/N=C/C(Br)=C/c2ccccc2)cc1 | inactive |
| Cc1ccc(C=NNC(=O)c2cc(-c3cccnc3)nc3ccccc23)o1 | inactive |
| N#C/C(=C/c1ccc(-c2ccc([N+](=O)[O-])cc2)o1)C(=O)Nc1nc(-c2cccs2)cs1 | inactive |
| Cn1ncc(N=Cc2c(O)ccc3ccccc23)c1C(=O)Nc1cccc(Cl)c1 | 11.6 µM (active) |
| C=CCNc1nc(-c2ccccc2)c(C(=O)OCC)cc1C#N | inactive |
| N#C/C=C/N1CCN(C(=O)c2ccco2)CC1 | inactive |
| CN(C)c1ccc(/C=C/c2cnnc3ccccc23)cc1 | 20.6 µM (active) |

| Compound | Potency |
| --- | --- |
| CCOC(=O)N1CCN(C(=O)c2ccccc2-c2ccccc2)CC1 | inactive |
| Cc1ccc(NC(=O)C(=Cc2ccc(C(=O)O)cc2)C(=O)Nc2ccc(C)cc2C)c(C)c1 | inactive |
| O=C(COc1ccccc1-c1ccccc1)NN=C1CCCC1 | inactive |
| COc1ccc(-c2cc(C(F)F)n3ncc(C(=O)N4CCc5ccccc54)c3n2)cc1 | inactive |
| O=C1C(=Cc2ccccc2[N+](=O)[O-])Cc2ccccc21 | inactive |
| Cc1nc2cc(NC(=O)CSc3nc4c(C)cccc4cc3C#N)ccc2s1 | 13 µM (active) |
| O=C(/C=C/c1cccs1)NCc1ccc2c(c1)OCO2 | inactive |
| COc1ccc(-c2cc(-c3nnc(COC(=O)c4ccncc4)o3)c3ccccc3n2)cc1OC | inactive |
| COc1ccc(S(=O)(=O)N2N=C(C)Oc3ccccc3C2=O)cc1 | inactive |
| N#C/C(=C\c1ccc(-c2ccc(C(=O)O)cc2)o1)c1nc2ccccc2[nH]1 | 4.61 µM (active) |
| O=C(c1ccccn1)C1CCCN(Cc2cn[nH]c2-c2cc3ccccc3o2)C1 (stereo not drawn) | inactive |
| COc1ccc(C(=O)Nc2cc(C(C)=O)c(/C=C/N(C)C)oc2=O)cc1 | 15.8 µM (active) |
| Cc1ccc(C=Nc2ccccc2C(N)=O)s1 | inactive |
| Cc1ccc(/C=N/NC(=O)C2COc3ccccc3O2)s1 (stereo not drawn) | inactive |
| CCOc1ccc(Br)cc1/C(C)=N\NC1=NCCN1 | inactive |
| Cc1cc2nc3c(=O)n(Cc4ccccc4)c(=O)[nH]c3nc2cc1N | 6.27 µM (active) |
| COC(=O)Cn1c(C)c(/C=C/c2cc[n+](C)cc2)c2ccccc21 | 13 µM (active) |
| O=c1[nH]c2ccccc2nc1/C=C/c1ccc(F)cc1 | 14 µM (active) |
| Cc1noc(C)c1COc1ccc(C(=O)NNC(=O)c2ccccc2F)cc1 | inactive |
| COc1ccc(N=Cc2c(O)c3ccccc3n2C(C)=O)cc1 | 18.4 µM (active) |
| COc1ccccc1CCC(=O)Nc1ccc2c(c1)c(=O)n(C)n2Cc1ccc(F)cc1 | inactive |
| COc1cnc(-c2ccccn2)nc1Oc1ccc(F)cc1F | inactive |
| Cc1ccccc1NC(=O)CSc1nc2cc3c(cc2cc1C)CCC3 | inactive |
| CN(NC(=O)c1ccccc1)c1nc2ccccc2nc1C(F)(F)F | inactive |
| C=C(/C=C/c1ccc(N(C)C)cc1)c1nc2ccccc2s1 | 18.4 µM (active) |
| c1ccc(C2CNCc3c2ccc2ccccc32)cc1 (stereo not drawn) | inactive |

| Compound | Potency |
| --- | --- |
| CCn1c(SCC(=O)Nc2cccc(O)c2)nc2c1c(=O)n(C)c(=O)n2C | inactive |
| O=C1CC(c2ccccc2)Cc2[nH]c(=O)c(-c3nc(-c4cccc(Cl)c4)cs3)cc21 (stereo not drawn) | inactive |
| COc1ccc(CN2C(=O)C(C)Nc3ncnc(N4CCc5ccccc5C4)c32)cc1 (stereo not drawn) | inactive |
| Nc1c(C(=O)c2ccccc2)sc2nsc(SCCN3CCOCC3)c12 | 16.4 µM (active) |
| Cc1ccc(C(=O)CSc2nc(-c3ccccc3)ccc2C#N)cc1 | 18.4 µM (active) |
| COc1cc2nc(/C=C/c3ccc(N(C)C)cc3)sc2cc1SC | 16.4 µM (active) |
| CCCCN1C(=O)C2Cc3c([nH]c4ccccc34)CN2C1=S (stereo not drawn) | 14 µM (active) |
| CC(C)OC(=O)c1cc(C(=O)c2cc(F)ccc2O)coc1=N | 20.6 µM (active) |
| Cc1ccccc1/C=C\c1nc2ccccc2c(=O)[nH]1 | inactive |
| COc1ccc(NC(=O)/C(C#N)=C\C=C\c2ccco2)cc1 | inactive |
| Oc1sc(C=Nc2ccc(F)cc2)c2ccccc12 | 2.91 µM (active) |
| Cc1cc(N2CCN(c3ccc([N+](=O)[O-])c4cccnc34)CC2)c2ccccc2n1 | 20.6 µM (active) |
| COc1cc(-c2noc(C)c2/C=C/c2ccc(OC(C)=O)cc2)cc(OC)c1OC | inactive |
| O=C(NC1CCCC(C(F)(F)F)C1)c1ccc([N+](=O)[O-])o1 (stereo not drawn) | inactive |
| CCc1ccc(C(=O)/C=C/c2ccc([N+](=O)[O-])o2)cc1 | 14 µM (active) |
| Cc1cccc(C)c1OCC(=O)N/N=C/c1ccc2c(c1)OCO2 | inactive |
| COc1cc(/C=C2\C(=N)N3N=CSC3=NC2=O)cc(Br)c1OC(=O)c1ccco1 | inactive |
| CC(=O)c1cccc(-c2ccnc3c2CC(C(=O)Nc2ccc(Cl)cc2)O3)c1 (stereo not drawn) | inactive |
| CCOC(=O)c1c(C)sc(-c2c(-c3ccccc3)[nH]c3[nH]c(=O)[nH]c(=O)c23)c1O | 7.31 µM (active) |
| CCCN1C(=O)S/C(=C\c2ccc(N3CCOCC3)o2)C1=O | 4.44 µM (active) |
| Cc1ccc(NC(=O)c2ccc(NCC3CCCO3)c([N+](=O)[O-])c2)cc1Cl (stereo not drawn) | 16.4 µM (active) |
| C(=Cc1c[nH]c2ccccc12)c1nccc2ccccc12 | 18.4 µM (active) |
| COc1cc(-c2nc3ccc(C)cn3c2NCc2ccccc2)ccc1SC1CCCCC1 | inactive |
| CCc1ccc2nc(SCC(=O)Nc3ccccc3N3CCOCC3)c(C#N)cc2c1 | inactive |
| NN=C1c2ccccc2C(=O)C1C(=O)C(c1ccccc1)c1ccccc1 (stereo not drawn) | 12.5 µM (active) |
